Our source for the growth values is PubChem BioAssay (NCI).

This is part of a sample that, as a whole, favours compounds with a hit. Of some 83,000 tested, about 20% had one in any assay.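 Percent growth is the endpoint: 0 to 100 indicates growth inhibition (40 means 60% inhibition), 0 means no net growth, and negative values indicate cell death.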 Active and inactive are the calls of the source. The calls were made as follows: active = growth percent below 10; inactive = the rest.

In the assay the test system is K-562 leukemia. Description: NCI-60 one-dose screen, 48 h (100 = growth as untreated, 0 = no growth, -100 = all killed). The settings on record: 10 µM unless noted.
As to `OC(c1ccccc1)c1nnc(SCc2ccccc2)n1Cc1ccccc1` (stereo unspecified), the growth was 84.4% (inactive).

`COc1ccc(/C=C2\SC(=Nc3ccccc3)NC2=O)cc1`: the growth was -64.2% (active).

Turning to `COc1ccc(-n2c(C(O)c3ccccc3)nn(CN3CCOCC3)c2=S)cc1` (stereo unspecified), the growth was 110% (inactive).

In the case of `CN(O)c1nc(N(C)O)nc(N2CCOCC2)n1`, the growth is 9.56% (active).

On to `O=C(NC(=S)Nc1cccc(NC(=S)NC(=O)c2ccccc2)c1)c1ccccc1`, for which the growth was 68.7% (inactive).

With `Cn1c2c(c(=O)[nH]c1=O)NC1=C(C(=O)c3ccccc31)C1(C=C(O)c3ccccc31)N2` (stereo unspecified), the growth is 112% (inactive).

In the case of `Nc1nc(Nc2cccc(F)c2)nc2ccccc12`, the growth is 6.62% (active).

For the molecule `COc1cc(OC)cc(N2C(=O)N(Cc3ccc(C(C)(C)C)cc3)c3ccccc3S2(=O)=O)c1`, the growth is 33.3% (inactive).

As to `CC/C=C\C[C@H](O)C/C=C1/C(=O)C=C[C@@H]1C/C=C\CCCC(=O)OCCS(=O)(=O)c1ccccc1`, the growth was 7.77% (active).

On to `COc1ccc(C2Nc3ncnc(N)c3N=C3c4ccccc4C(=O)C32)cc1` (stereo unspecified), for which the growth is 84.5% (inactive).

Consider `O=CCCCC(O)C=O` (stereo unspecified), for which the growth was 103% (inactive).

Regarding `COC(=O)/C(=C\c1c(-c2ccccc2)[nH]c2ccccc12)S(C)(=O)=O`, the growth was 17.2% (inactive).

On to `COc1ccc(-c2nsc3c2NC(=O)CC3c2ccsc2)cc1` (stereo unspecified), for which the growth was 13.3% (inactive).

Turning to `FC(F)(F)c1cccc(Nc2nc(-c3ccccc3)nc3ncccc23)c1`, the growth is -47.1% (active).

`COC(=O)/C(=C\c1c(C)[nH]c2ccccc12)S(=O)(=O)c1ccccc1`: the growth was 14.4% (inactive).

On to `O=Nc1c(O)ccc2ccccc12.O=Nc1c(O)ccc2ccccc12.O=Nc1c([O-])ccc2ccccc12.[Fe+3]`, for which the growth was 115% (inactive).
